Screening results as filed in PubChem.
In the library only some 1.6% were active in any assay of this set; here they are far more common.
TRAIL sens C8 – caspase-8 TRAIL sensitization; NB7+C8 cells + TRAIL, ATPlite viability luminescence; inhibition (viability loss, TRAIL sensitization), % at 10 µM; 1% of 360,000 active; AID 624354;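 active = compounds causing at least 50% loss of cell viability in the single-dose screen, relative to plate controls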
STAT1 blocker – STAT1 signaling inhibition; inhibition, % at 5.5 µM; NIH 3T3 STAT1-luciferase reporter, IFN-gamma, luminescence; 0.35% of 200,000 active;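 active = inhibition above a set limit, the mean inhibition across all tested compounds plus 3 SD, cut at about 34% in these data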;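 also: 0% = IFN-gamma with DMSO and 100% = IFN-gamma with 300 µM nifuroxazide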
STAT3 inh – reduces IL-6 driven STAT3 reporter signal. U3A cells, IL-6 STAT3-luciferase reporter, luminescence; host cell line lacks STAT1. inhibition, % at 5.5 µM. 0.89% of 190,000 active;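 active = inhibition above the mean inhibition across all screened compounds plus 3 SD, cut at about 44% in these data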;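 also: 0% = DMSO only wells and 100% = 100 µM nifuroxazide control wells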
PPC-1+TRAIL kill – kills PPC-1 cancer cells in the presence of TRAIL; PPC-1 cells + TRAIL, ATPLite viability luminescence; cell killing (% activity), % at 4 µM or 5 µM; 0.41% of 220,000 active; AID 1443;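 active = cell killing above 50% in the first pass at 4 µM, then a duplicate retest at 5 µM averaging 50% or more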;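 also: plate controls were cells with TRAIL plus DMSO for no effect and medium-only wells lacking cells for full effect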
Platelet DG rel – platelet dense granule release activity. human platelet-rich plasma, SFLLRN dense granule ATP release, luminescence. inhibition, %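 (compounds screened at 7.5 µM in platelet-rich plasma)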. 0.22% of 300,000 active. AID 1663;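 active = mean replicate score, as percent of positive control, at or above 50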
PPC1 cytotox – kills PPC-1 cells | 50% of 1,200 active | PPC-1 viability, ATPlite luminescence, overnight | AID 1447 | shares compounds with PPC-1+TRAIL kill | cytotoxicity, % at 5 µM;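 active = reconfirmed compounds whose average cytotoxicity reaches 50% or more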;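 also: 0% = DMSO-treated cells and 100% = wells holding medium but no cells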
Active calls of the source: *; . = no result shown.

SMILES	TRAIL sens C8	STAT1 blocker	STAT3 inh	PPC-1+TRAIL kill	Platelet DG rel	PPC1 cytotox
CCOC(=O)N=Nc1c2ccccc2c2nc3no[nH]c3nc12	96*	89*	68*	83*	0	81*
CCN(CC)C(=O)CN(c1ccc(F)c(Cl)c1)S(C)(=O)=O	-9	3	2	-1	6	12
c1ccc(CN=C2NN=C(c3cc4ccccc4o3)CS2)cc1	-10	-12	2	-1	24	.
CSc1ccc(/C=C/C(=O)Nc2ccccc2)cc1	58*	53*	79*	64*	.	66*
C=CCn1c(N/N=C/c2ccc(O)cc2)nc2ccccc2c1=O	18	-9	21	27	11	32
CC1CC1C(=O)OCC(=O)N(C)c1c(N)n(Cc2ccccc2)c(=O)[nH]c1=O (centres undefined)	-9	.	.	.	-3	.
ClCc1ncc(-c2ccc(Cl)cc2)o1	1	3	5	18	-1	17
CC(C)(C)C(=O)N1CCc2cc(-c3csc(N)n3)ccc21	87*	37*	85*	82*	12	83*
CCN1CCN(Cc2ccc(NC(=O)c3cc(NC(=O)C(=O)c4c[nH]c5ccccc45)cc(OC)c3)cc2C(F)(F)F)CC1	93*	.	.	17	5	20
CCCn1nc(NC(=O)c2ccco2)c2cc3ccc(C)cc3nc21	-10	.	.	-1	2	7
O=C(Nc1ccccc1)c1ccccc1O	11	5	21	2	0	.
CCn1c(-c2ccco2)nc2ccccc21	9	-10	6	19	1	19
CN(Cc1ccc(OC(F)F)cc1)C(=O)c1cccc(S(=O)(=O)N2CCN(Cc3ccccc3)CC2)c1	12	.	.	.	.	.
COc1cc(C(=O)NCc2ccc(-c3nc4ccccc4s3)cc2)cc(OC)c1OC	20	-46	-1	5	-5	.
COc1ccc(OC)c(NC(=O)C2(C)CCN2CCOc2ccccc2)c1 (centres undefined)	7	.	.	.	.	.
O=C(/C=C/c1ccc(O)cc1)c1ccc(NC2=C(N3CCCCC3)C(=O)c3ccccc3C2=O)cc1	29	5	10	70*	30	58*
CCC(=O)N(C1=C(NC)C(=O)c2ccccc2C1=O)C(C)C	37	7	-1	50	-2	.
Cc1ccc(-c2nc(N/N=C/c3cccnc3)c3ccccc3n2)cc1	91*	57*	72*	91*	64*	85*
COc1ccc(CCNC(=O)Nc2ccc3nc([C@@H]4O[C@H](CO)[C@@H](O)[C@H](O)[C@H]4O)[nH]c3c2)cc1Br	0	.	.	.	.	.
CCC1(C)CN=C(c2ccccc2)NC1 (centres undefined)	-11	.	.	.	.	.
O=C1OC2C(O)COC23OC(O)CCC13O (centres undefined)	-16	.	.	.	.	.
Cc1cc(N/N=C/c2ccc(F)cc2)nc(-n2nc(C)cc2C)n1	6	.	.	8	3	.
C/C(=N/NC(=O)c1ccncc1)c1ccc(NC(=O)c2ccccc2)cc1	10	.	.	.	-5	.
CNc1nc(NC)c2cn[nH]c2n1	9	.	.	.	.	.
C(=N\Nc1nc2ccccc2s1)/c1ccccn1	.	.	.	69*	24	73*
SMILES	TRAIL sens C8	STAT1 blocker	STAT3 inh	PPC-1+TRAIL kill	Platelet DG rel	PPC1 cytotox
COc1ccc(N2CCN(C(=O)CSc3nnc4n3C(C)(C)Cc3ccccc3-4)CC2)cc1	-1	3	11	27	-3	.
O=C(Nc1ccc(S(=O)(=O)N2CCOCC2)cc1)c1ccc(Cl)cc1	21	.	.	9	14	.
NC(=O)c1ccccc1NC(=O)/C=C/C(=O)O	3	4	10	-3	-7	.
CCOc1cc(/C=N/Nc2nn3cnnc3c3ccccc23)ccc1O	73*	.	.	56*	16	59*
Cc1nc2ccccc2c2c1C(=O)N(c1cccc(C(=O)O)c1)C2=O	0	0	-6	1	-2	.
CCN1C=CC(=C2C(=O)c3ccccc3C2=O)C=C1	91*	88*	109*	96*	53*	96*
Cc1cccc(C(=O)n2c(=S)nc3cc(C)ccn32)c1	82*	.	.	78*	30	79*
COc1ccc(Cc2c(-c3ccccc3)nc3c4ccccc4ccn23)c(C)c1	4	.	.	.	.	.
F[B-](F)(F)COc1ccccc1	-10	.	.	.	.	.
COc1ccc(/C=C/C(=O)c2c(O)cc(C)oc2=O)c(OC)c1	89*	-42	-28	87*	-1	86*
CCOc1cc(/C=N/Nc2nncc(-c3ccccc3)n2)ccc1O	-2	-6	17	-4	3	.
CC(C)NC(=O)NC(=O)CSc1nnc(-c2c[nH]c3ccccc23)o1	-11	.	.	.	-9	.
CCc1nc2ccc(C(=O)Nc3cc(-c4ccccc4)ccc3OC)cn2c1N(C)Cc1nccs1	26	.	.	.	.	.
COc1cc(CN2C[C@@H](CO)O[C@@H](n3cnc4c(NC5CCCC5)ncnc43)C2)cc(OC)c1OC	-7	.	.	.	.	.
O=C(CCn1cnc2ccccc2c1=O)Nc1cccc(Cl)c1	10	-4	14	-18	-2	-35
CC(=O)c1c(OC(=O)c2ccccc2Br)ccc2c(C)cc(=O)oc12	-5	4	10	38	-9	.
CCOc1ccc(C2C(C#N)=C(N)SC(N)=C2C#N)cc1OCC	18	.	.	5	0	9
Nc1[nH]c(C(=O)c2ccccc2)c(-c2cccc3ccccc23)c1C(=O)NCc1ccccc1	3	.	.	.	.	.
NC(Cc1ccc(C(F)(F)F)cc1)c1csc(NC(=O)Nc2ccccc2)n1 (centres undefined)	-17	.	.	.	.	.
CCOC(=O)N(C)c1c(CC)nc2c(OCc3ccccc3)cccn12	-1	.	.	.	.	.
Cc1cc(C=C2C(=O)c3ccccc3C2=O)c(C)n1-c1ccc(C(=O)O)cc1	6	-6	8	8	2	.
CCc1ccc(Nc2nnc(SCC(=O)NC(=O)c3cccn3C)s2)cc1	45	11	-1	46	-6	41
CC(=O)Nc1cccc(-c2ccnc3c2CC(C)(C(=O)NCCC(F)(F)F)O3)c1 (centres undefined)	12	.	.	.	.	.
O=C(O)CC(NC(=O)c1ccccc1NC(=O)c1ccccc1)C(=O)O (centres undefined)	-4	-2	0	5	-2	3
CCc1ccc(Nc2nnc(SCC(=O)N(C)C3CCS(=O)(=O)C3)s2)cc1 (centres undefined)	71*	.	.	70*	1	68*
N#Cc1nc(N2CCCCC2)nc(N2CCOCC2)n1	-3	-3	15	24	5	.
CCCCCCN1C=CC(=C2C(=O)c3ccccc3C2=O)C=C1	92*	81*	100*	81*	8	80*
COc1cc(SC)ccc1C(=O)Nc1ccccn1	77*	.	.	68*	4	66*
COc1cccc(-c2nc(CS(=O)(=O)CC(=O)Nc3c(C)cccc3C)c(C)o2)c1	-14	3	-7	17	3	.
CCCS(=O)(=O)NC(=O)C1(C)CCCN(C(=O)c2ccc3ccccc3n2)C1 (centres undefined)	-10	.	.	.	.	.
